PINK1 modulator: PINK1 expression modulation. Potency, µM (highest dose often 76.6 µM), for the others: at the highest dose activation (PINK1 increase), most hits filed as activators. AID 624263. PINK1 immunofluorescence, high-content cytometry, 24 h. hit rate 0.2% among 410,000; active = well fitted activation curve with a large enough effect; inconclusive = small, poorly fitted or top-dose-only effect; cell line not stated here; note: potency is the fitted concentration of half-maximal effect; % of control where 0% means no effect; nearly all actives have a fitted effect of over 65% in size
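Cells are seeded, rested 12 hours, then given compound at five concentrations or DMSO for 24 hours. After fixation, blocking and antibody staining, PINK1 amount and mitochondrial localization are scored; CCCP serves as control.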
PI4K2A inh: PI4K2A (human) kinase inhibition | AID 1346378 | Q9BTU6 | purified PI4K2A, ADP-Glo luminescence, 1 h; hits give low values | activity change, negative = inhibition, % at 76.9 µM | hit rate 0.13% among 420,000; in the data active = activity change below about -50%; inconclusive = mostly about -30% to -49%;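 note: -100% = wells without enzyme as full effect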
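In this quantitative HTS, ADP production by PI4K2A was quantified luminescently after 1 h at ambient temperature; 100 microM adenosine served as plate-quality control.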
GLS inh: blocks human kidney-isoform glutaminase activity; GLS enzymatic activity, qHTS titration; Potency, µM (highest dose often 45.5 µM), for the others: at the top dose activity change, negative = inhibition, hits mostly inhibitors; hit rate 0.21% among 410,000; O94925; note: potency is the fitted concentration of half-maximal effect; % is set by controls: 0 for no effect and ±100 for the full control effect
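hKGA; 45 mM KH2PO4 pH 8.2 + 0.02% Tween-20; cpd via pin tool; 1 mM Gln soln; GluOx/HRP/Amplex Red; RT 30 min; fluor. t0 & final.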
PGK inhibitor: blocks T. brucei phosphoglycerate kinase; P07378; PGK/GAPDH coupled, Kinase-Glo luminescence, 60 min; Potency, µM (top dose mostly 57.5 µM), inactives show top-dose activity change, negative = inhibition, actives largely listed as inhibitors; hit rate 0.043% among 380,000; note: potency is the fitted concentration of half-maximal effect; % is set by controls: 0 for no effect and ±100 for the full control effect; nearly all actives have a fitted effect of over 60% in size
Target sequence (P07378 whole entry, looked up): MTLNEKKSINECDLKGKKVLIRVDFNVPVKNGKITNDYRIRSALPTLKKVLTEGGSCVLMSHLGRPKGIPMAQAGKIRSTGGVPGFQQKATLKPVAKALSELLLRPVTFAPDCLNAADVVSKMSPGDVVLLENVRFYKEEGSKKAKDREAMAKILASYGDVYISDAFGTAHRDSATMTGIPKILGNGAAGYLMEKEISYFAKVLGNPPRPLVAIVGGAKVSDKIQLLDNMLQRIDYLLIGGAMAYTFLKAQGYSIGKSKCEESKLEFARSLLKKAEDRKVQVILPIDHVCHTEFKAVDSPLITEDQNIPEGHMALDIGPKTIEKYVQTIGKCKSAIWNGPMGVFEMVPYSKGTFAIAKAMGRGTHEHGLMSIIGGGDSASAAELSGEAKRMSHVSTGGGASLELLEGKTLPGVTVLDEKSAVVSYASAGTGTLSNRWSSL
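Recombinant glycosomal PGK reaction used 1,3-bisphosphoglycerate generated in-well by GAPDH (100nM final) in 100mM TEA pH 7.6, 5mM MgCl2, 0.01% Tween-20. After 60 minutes at room temperature, ATP was read by Kinase-Glo Plus luminescence end-point.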
CCT chaperon mod: cytosolic chaperonin activity modulation. purified chaperonin ATPase assay, HTRF ADP detection, 30 min. activity change, % (no concentration beside the values), hits read low. hit rate 0.3% among 360,000. AID 651819; in the data active = activity change below about -30%; note: % is set by controls: 0 for no effect and ±100 for the full control effect
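Enzyme 40 or 20 nM (batch-dependent) in Tris pH 7.4/KCl/MgCl2/DTT; cpd 76 uM single point; ATP 10 uM; 30 min 37 °C; Transcreener ADP HTRF detection, 30 min RT; ratio 665/615.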
Starred values were filed as active, the others as inactive; i = inactive; ? = inconclusive; · = no result shown; [ ] = another dose, or the depositor's remark. In the library only some 0.78% were active in any assay of this set; here they are far more common. Unless noted, calls come from the whole dose curve; as a rule, active = well fitted curve in the direction sought with a large enough effect; inconclusive = small, poorly fitted or top-dose-only effect, or another doubt; inactive = no such curve, though single readings can be large; an effect the other way counts as inactive or inconclusive.

SMILES	PINK1 modulator	PI4K2A inh	GLS inh	PGK inhibitor	CCT chaperon mod
CCOC(=O)C(=O)c1csc(NC=O)n1	·	-1	·	·	·
COc1ccc(/C=C/C(=O)Nc2ccccc2C(=O)O)cc1	1%	-8	-2%	3%	-36*
O=C(NC(NC(=S)Nc1cccc(C(=O)O)c1)C(Cl)(Cl)Cl)OCc1ccccc1 (centres undefined)	-2%	6	0%	2%	-2
CCSc1ncc(Cl)c(C(=O)Nc2sc3c(c2C(=O)NCc2cccnc2)CCCC3)n1	11µM*	-3	5%	·	0
Cc1cc(S(=O)(=O)NC2CCCCC2)ccc1OCC(=O)N1CCOCC1	23%[38.3 µM]	6	1%	i	-67*
CCOC(=O)CCc1c(C)c2c(C)nn(-c3ccccc3)c2[nH]c1=O	8%	6	-4%	-7%	-34*
CCC1=NN2C(=N)/C(=C\c3ccc(OCc4cc(=O)n5nc(CC)sc5n4)c(OC)c3)C(=O)N=C2S1	5%	-6	11µM*	-16%	-2
COc1ccccc1-c1c(C)oc2c(CN3CCN(C)CC3)c(O)ccc2c1=O	1%	6	3%	-2%	-2
Cc1ccccc1Sc1c(C#N)c(-c2ccccc2)nn1C	7.1µM*	-8	2%	-5%	2
CCCCCCN1C[C@H](O)[C@@H](n2cc(-c3ccc(F)cc3)nn2)C[C@@H]1c1ccc(Cl)cc1	16µM*	6	5%	-1%	-2
COc1ccccc1C1CN(Cc2cn(C)nc2C)Cc2ccccc2O1 (centres undefined)	0%	·	·	·	·
CCOC(=O)C1CCN(Cc2ccc(O)c3ncccc23)CC1	25µM*	-4	-7%	-4%	-1
COc1cccc(CNC(=O)c2c(OC)cc(=O)n3c2CCN(C(=O)c2ccc(C)nc2)CC3)c1	0%	·	·	·	·
COc1cc([N+](=O)[O-])ccc1NC(=S)Nc1cc(C(=O)OC(C)C)cc(C(=O)OC(C)C)c1	16µM*	4	3%	-1%	-1
CNC(=O)c1ccc(-c2nc(-c3ccccc3)cs2)cc1	1%	7	10%	-1%	-45*
Cc1ccc(C)c(NC(=O)c2ccccc2O)c1	16µM*	0	?	-6%	3
CCOc1ncccc1C(=O)Nc1nnc(C)s1	-1%	9	1%	-10%	1
COc1cc(O)oc1C=Nc1ccc(C(=O)O)cc1	2%	-50*	15%	?	-5
Cc1[nH]c(=S)c(C#N)c(C)c1C(=O)Nc1ccccc1	-1%	2	?	-8%	-3
Cc1ccn2c(NC3CCCC3)c(-c3ccccn3)nc2c1	28%	-4	?	i	-93*
CCN1CCCC1CNC(=O)c1cnn(-c2nccc(-c3ccco3)n2)c1C1CC1 (centres undefined)	-1%	·	·	·	·
CC(C)C(NS(C)(=O)=O)c1nnc2n1CCN(Cc1ccc3cccnc3c1)CC2 (centres undefined)	1%	·	·	·	·
CC(C)NC(=O)c1cc(-c2ccc(Br)cc2)on1	10µM*	-7	17%	0%	0
CCCN1CCN(C(=O)c2cnn(-c3ncc4c(n3)-c3ccccc3CCC4)c2COC)CC1	2%	·	·	·	·
OC[C@H]1O[C@@H](OCCc2ccc(O)cc2)[C@H](O)[C@@H](O)[C@H]1O	·	-1	·	·	·
SMILES	PINK1 modulator	PI4K2A inh	GLS inh	PGK inhibitor	CCT chaperon mod
COc1ccccc1N1CCN(c2nc(CNC(=O)C3CCOC(C)(C)C3)nc3ccccc23)CC1 (centres undefined)	3%	·	·	·	·
COc1ccc(S(=O)(=O)NCc2nc(N3CCCC3)c3cccc(C)c3n2)cc1OC	0%	·	·	·	·
O=S(=O)(NCC1OCCc2ccccc21)c1ccc(S(=O)(=O)N2CCOCC2)cc1 (centres undefined)	-2%[38.3 µM]	2	3%	·	-52*
COc1ccccc1/C=C(/CC(=O)NCc1ccccc1)c1nc2ccccc2s1	1%	-4	2%	6%	-34*
CCOc1ccc(/C=N/NC(=O)c2[nH]ncc2Br)c(O)c1	1%	-75*	0%	?	0
Cc1sc2nc(SCc3ccccc3)n(Cc3ccco3)c(=O)c2c1C	?	7	-1%	-10%	-1
